This is a sample that favours compounds with a hit; in the whole collection about 2.5% have one here.
Cruzain Triton: blocks cruzain activity in presence of Triton detergent | Potency, µM, most hits filed as inhibitors | hit rate 0.43% among 200,000 | AID 1478 | P25779 | purified cruzain, Z-FR-AMC fluorescence, 0.01% Triton; also: nearly all actives have a fitted effect of over 40% in size
Target sequence (P25779 123-467 limits assumed): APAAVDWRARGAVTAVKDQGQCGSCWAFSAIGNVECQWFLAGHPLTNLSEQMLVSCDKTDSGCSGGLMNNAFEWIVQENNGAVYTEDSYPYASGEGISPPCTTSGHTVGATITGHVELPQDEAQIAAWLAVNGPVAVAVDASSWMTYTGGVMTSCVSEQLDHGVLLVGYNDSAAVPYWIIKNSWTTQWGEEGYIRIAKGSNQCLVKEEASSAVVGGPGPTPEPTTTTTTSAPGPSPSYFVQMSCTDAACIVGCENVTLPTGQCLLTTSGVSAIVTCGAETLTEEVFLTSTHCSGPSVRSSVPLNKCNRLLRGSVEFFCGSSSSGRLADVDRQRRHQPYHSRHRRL
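Detergent-containing run (0.01% Triton X-100) in acetate buffer pH 5.5 with 5 mM DTT: enzyme at 1.5 nM final, 15 min compound preincubation at room temperature, then 2 uM Z-FR-AMC substrate. Activity taken as 60 s fluorescence increase at 360/450 nm.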
Cruzain noTriton: cruzain (T. cruzi) inhibition without detergent. purified cruzain, Z-FR-AMC fluorescence, no detergent. Potency, µM, usual class: inhibitors. hit rate 2.3% among 200,000. AID 1476; also: nearly all actives have a fitted effect of over 40% in size
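Purified cruzain at 1.5 nM, pre-incubated 15 min with compound at room temperature in 100 mM sodium acetate pH 5.5, 5 mM DTT, 0.00005% Triton X-100. Reaction started with 2 uM Z-FR-AMC; AMC fluorescence increase over 60 s gives rate.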
Of the large screens only hits and unclear results are named; the others gave an inactive call. Calls follow the shape of the dose curve; as a rule, active = well fitted curve in the direction sought with a large enough effect; inconclusive = small, poorly fitted or top-dose-only effect, or another doubt; inactive = no such curve, though single readings can be large; an effect the other way counts as inactive or inconclusive.

COC(=O)Cc1c(C)c2ccc(O)c(CN3CCCC(C)C3)c2oc1=O (stereo unspecified)	Cruzain Triton 25µM, Cruzain noTriton inconclusive
CCc1ccccc1NC(=O)c1ccc2c(c1)N(Cc1cccc(Cl)c1)C(=O)c1ccccc1S2(=O)=O	Cruzain noTriton 15.8µM
CCCCN(CC)CCCNC(=O)C1CCN(c2nc3ccc(CC)cc3s2)CC1	none
Cc1ccc(S(=O)(=O)Nc2cc3c(C(=O)OCc4ccccc4)c(C)oc3c3ccccc23)c(C)c1	Cruzain noTriton 5µM
COc1ccc(C2NC(=O)c3sc(=S)n(-c4ccccc4)c3N2)cc1 (stereo unspecified)	Cruzain noTriton 25.1µM
COc1ccc(NC(=O)CC2C(=O)N(c3ccc(C)cc3)C(=O)N2CCc2ccccc2)cc1 (stereo unspecified)	none
Cc1ccc(NC(=O)CSc2nnc([C@@H](N)Cc3c[nH]c4ccccc34)o2)c(C)c1	Cruzain Triton 18µM, Cruzain noTriton 16µM
O=C(NC1CCN(Cc2ccccc2)CC1)c1ccc(Cn2c(=O)c3ccccc3n(Cc3ccc(F)cc3)c2=O)cc1	none
CC(=O)NC1=C(OS(=O)(=O)c2ccc(C)cc2)CN(C)C1=O	none
COc1cc(NC(=O)CSc2nc3nc(C)c(Cc4ccccc4)c(C)n3n2)cc(OC)c1OC	Cruzain noTriton inconclusive
Clc1nc(-c2cccnc2)nc2scc(-c3ccccc3)c12	none
CC(=O)c1ccc(NC(=O)C2CCN(S(=O)(=O)c3ccc4[nH]c5c(c4c3)CCCCC5)CC2)cc1	none
CN(C)CCNC(=O)c1ccc(-n2c(-c3ccccc3)cc3c2CCCC3)cc1	Cruzain noTriton inconclusive
NC[C@@H](O)CSCc1ccc(Cl)cc1	none
COc1ccc(Nc2cc(C(=O)NCc3ccccc3OC)c3ccccc3n2)cc1	none
O=C1NC(=O)N(CCC2=CCCCC2)C(=O)/C1=C\c1cccs1	none
CC(=O)NC(NC(=S)Nc1ccc(N=Nc2ccccc2C)cc1C)C(Cl)(Cl)Cl (stereo unspecified)	Cruzain noTriton 7.94µM
Cc1ccccc1-c1nc(CN2CCC(C(=O)NCc3ccc(F)cc3)CC2)c(C)o1	none
CCc1c(C)c2cc(Cl)c(O)c(CN3CCCCC3)c2oc1=O	Cruzain Triton 32µM, Cruzain noTriton inconclusive
Cc1cc(C)cc(Nc2nc(-c3ccc(S(=O)(=O)N4CCCC4)cc3)cs2)c1	Cruzain noTriton 16µM
CCN(CCCNC(=O)c1cc2cc3ccc(OC)cc3nc2s1)c1ccccc1	Cruzain Triton 20µM, Cruzain noTriton 32µM
OC[C@@H](O)CNc1ncnc2ccccc12	none
O=c1[nH]c2cc(Br)cnc2nc1/C=C(\O)c1ccc(F)cc1	Cruzain noTriton 25µM
CCS(=O)(=O)N1Cc2ccccc2CC1C(=O)Nc1nc2ccc(C)cc2s1 (stereo unspecified)	Cruzain noTriton 12.6µM
Cc1noc(/C=C/c2cccs2)c1S(=O)(=O)N1CCC(C(=O)NCc2ccccc2Cl)CC1	Cruzain noTriton 13µM
Cc1ccc(Nc2nc3nonc3nc2Nc2cccc(C(F)(F)F)c2)cc1Cl	none
Cc1cccc(-n2c3nc(=O)[nH]c(=O)c-3cc3ccc(Cl)cc32)c1C	none
O=C(c1ccc2c(c1)N(Cc1ccccc1F)C(=O)c1ccccc1S2(=O)=O)N1CCC(Cc2ccccc2)CC1	none
Cc1ccccc1Nc1nnc(SCc2cc([N+](=O)[O-])cc3c2OCOC3)s1	Cruzain noTriton 12.6µM
COCCNC(=O)c1c(NC(=O)Cc2coc3cc(C)ccc23)sc2c1CCCC2	none
COc1ccc(C2NCCc3c2[nH]c2ccccc32)cc1CSc1nc2ccccc2s1 (stereo unspecified)	Cruzain noTriton 25.1µM
Cc1sc(NC(=O)CSc2nnc(COc3ccc(Cl)cc3)n2C)c(C#N)c1C	Cruzain noTriton 25.1µM
NC[C@H]1O[C@H](n2cnc3c(N)ncnc32)C[C@@H]1O	none
CCN(CC)C(=O)Cn1c(=O)n(-c2ccc(Cl)cc2)c(=O)c2c3c(sc21)CCCCC3	none
Cc1ccc(/C=C/c2onc(C)c2S(=O)(=O)N2CCC(C(=O)N3CC(C)Oc4ccccc43)CC2)cc1 (stereo unspecified)	none
Cc1oc(C)c2c(=O)cc(-c3ccc4c(c3)OCO4)cc(OC(=O)c3cccc(Cl)c3)c12	Cruzain noTriton inconclusive
COc1cccc(CNC(=O)Cc2c(C)c3c(cc(C)c4c(C)coc43)oc2=O)c1	none
COc1cccc(CNS(=O)(=O)c2ccc3c(c2)C(C(C)C)C(=O)N3)c1 (stereo unspecified)	none
CC(=O)Nc1ccc(-c2c(C)cc3oc(=O)cc(-c4ccccc4)c3c2C)cc1	none
CCOC(=O)CNC(=O)O[C@@H]1C(=O)c2cc(Br)ccc2O[C@H]1c1ccc2c(c1)OCO2	none
O=C(Nc1ccc(Br)cc1F)N1CCC2(CC1)Oc1ccccc1C(=O)N2Cc1ccccc1F	Cruzain noTriton inconclusive
Cc1nc(-c2cccc(S(=O)(=O)N3CCCCCC3)c2)cs1	none
Cc1ccc(NC(=S)NCc2ccc3[nH]c4c(c3c2)CCCC4)cc1	Cruzain noTriton 31.6µM
COc1ccccc1/C=C/c1nc(C#N)c(NCC(C)C)o1	none
CC(=O)[C@]1(O)CC[C@@H]2[C@H]3C[C@@H](C)C4=CC(=O)CC[C@@]4(C)C3[C@@H](O)C[C@]21C (stereo partly specified)	none

Source: PubChem
